High-throughput results deposited in PubChem by National Center for Advancing Translational Sciences (NCATS).
Many of the other results were omitted from the sample, so hits are more common in it than they were.
Giardia FBPA inh – inhibitors of Giardia lamblia fructose-1,6-bisphosphate aldolase | purified Giardia FBPA | Potency, µM (series often up to 59.6 µM), inactives show at the top dose activity, negative = inhibition, actives largely listed as inhibitors | 0.71% of 290,000 active | A8B2U2; also: potency is read from the fitted curve at half-maximal effect; % is scaled to controls: 0 for no effect and ±100 for the full control effect; nearly all actives have a fitted effect of over 55% in size
Target sequence (A8B2U2 whole entry, looked up): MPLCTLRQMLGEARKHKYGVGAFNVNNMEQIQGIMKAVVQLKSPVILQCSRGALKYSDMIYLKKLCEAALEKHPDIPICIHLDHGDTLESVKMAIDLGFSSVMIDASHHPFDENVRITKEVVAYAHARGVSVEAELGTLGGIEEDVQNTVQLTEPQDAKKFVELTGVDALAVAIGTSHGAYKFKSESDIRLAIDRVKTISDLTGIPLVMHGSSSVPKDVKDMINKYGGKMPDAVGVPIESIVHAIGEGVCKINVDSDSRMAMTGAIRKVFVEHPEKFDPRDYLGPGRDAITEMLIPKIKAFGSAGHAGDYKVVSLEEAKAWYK
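Giardia FBPA (40 nM reagent) was preincubated 10 min at RT with compound (up to 57.5 uM final), then substrate plus GAPDH/TPI/NAD/arsenate coupling system with diaphorase/resazurin was added; resorufin fluorescence (525/598 nm) was read after 20 min.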
Shiga toxin inh – blocks Shiga toxin action in Vero cells. Vero cells, Shiga toxin protein synthesis inhibition reporter. inhibition, % at 38.7 µM. 9.2% of 290,000 active. AID 2315; in the data active = inhibition mostly above about 28%, no sharp cut-off; inactive = mostly below about 43%; also: 0% is about no effect
Cycloheximide cs – counter-screen hit for Shiga toxin inhibitors, cycloheximide | cell reporter, cycloheximide protein synthesis inhibition counterscreen | 12% of 300,000 active | AID 2314 | max response, %; in the data active = max response mostly above about 13%, no sharp cut-off; inactive = mostly below about 14%; also: read at 38.3 µM for the half of the compounds with a filed dose; 0% is about no effect
Tb PYK inh – inhibitors of Trypanosoma brucei pyruvate kinase | Q57TT1 | TbPYK enzyme, Kinase-Glo Plus ATP luminescence, 45 min | Potency, µM (doses to about 76.8 µM), without a hit: at the top dose activity, negative = inhibition, hits mostly inhibitors | 0.12% of 410,000 active; also: potency is read from the fitted curve at half-maximal effect; % is scaled to controls: 0 for no effect and ±100 for the full control effect; nearly all actives have a fitted effect of over 50% in size
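Luminescent Kinase-Glo Plus end-point after 45 min room-temperature reaction of T. brucei pyruvate kinase started with 130 uM ADP (final). Buffer TEA 50 mM pH 7.2 with KCl, MgCl2, BSA, Tween-20; titration-based qHTS with fitted concentration-effect curves.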
LmPK inh – LmPK (Leishmania mexicana) enzyme inhibition; Q27686; purified LmPK, Kinase-Glo ATP luminescence, 1 h; Potency, µM (series often up to 57.5 µM), without a hit: at the top dose activity change, negative = inhibition, most hits filed as inhibitors; 0.37% of 290,000 active; AID 1721; also: potency is read from the fitted curve at half-maximal effect; % is scaled to controls: 0 for no effect and ±100 for the full control effect
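Kinase-Glo luminescence read after 1 h RT reaction of 0.1 nM LmPK with 0.5 mM PEP and 0.1 mM ADP. Activity scaled between uninhibited and enzyme-free controls.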
RE007 growth inh – less growth of the S. pombe RE007 Vpr strain; S. pombe RE007 Vpr strain, BacTiter-Glo ATP luminescence, 24 h; Potency, µM (titrated, usually from 92.2 µM), inactives show at the highest dose activity change, negative = less growth, usual class: inhibitors; 0.21% of 360,000 active; AID 651644; active = well fitted falling curve with a large enough effect; inconclusive = small, poorly fitted or top-dose-only effect; inactive = no such curve, though single readings can be large or run the other way; also: potency is read from the fitted curve at half-maximal effect; % is scaled to controls: 0 for no effect and ±100 for the full control effect; nearly all actives have a fitted effect of over 50% in size
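Fission yeast RE007 carrying one integrated HIV-1 vpr copy, seeded at OD 0.01 in PMG+AL medium with 23 nL pinned compound. Grown 24 h at 30 degrees; viability read by BacTiter-Glo luminescence after 5 min.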
Active calls of the source: *; i = inactive; ? = inconclusive; / = no result given; [ ] = another dose, or the depositor's remark. Unless noted, calls follow the shape of the dose curve; as a rule, active = well fitted curve in the direction sought with a large enough effect; inconclusive = small, poorly fitted or top-dose-only effect, or another doubt; inactive = no such curve, though single readings can be large; an effect the other way counts as inactive or inconclusive.

SMILES | Giardia FBPA inh | Shiga toxin inh | Cycloheximide cs | Tb PYK inh | LmPK inh | RE007 growth inh
COc1ccc(C(=O)NC(=S)Nc2ccccc2[N+](=O)[O-])cc1OC | ? | 5 | -1 | -3% | 1% | 3%
CCC(Oc1ccccc1)C(=O)Nc1ccc(-c2nnc(-c3ccco3)o2)cc1 (configuration not stated) | 1% | 89* | 36* | 4% | 0% | 52%
COc1ccc2sc(N(CCN(C)C)C(=O)c3cc(Cl)sc3Cl)nc2c1 | -8% | 37 | 18 | 0% | 0%[11.5 µM] | -12%
COc1cccc(C(=O)C2CCCN(C(=O)CCc3scnc3C)C2)c1 (configuration not stated) | 6% | 9 | 22* | 1% | 1% | 19%
Cc1cc(CNC(=O)CCc2nnc(CCCCc3ccccc3)o2)nn1C | 2% | -17 | -2 | 1% | -3% | 0%
CCOC(=O)NC1(NCC(C)C)Oc2ccccc2O1 | ? | -8 | 6 | -14% | -2% | -1%
O=C(Nc1ccc(N2CCOCC2)c(Cl)c1)c1cc2ccccc2o1 | ? | 71* | 39* | -3% | -1% | ?
Cc1cc(C)n2nc(-c3ccc(Br)cc3)cc2n1 | -13% | / | 26* | 0% | 5% | -3%
COC(=O)C1=C[C@@H](C(=O)OC)C2C3=C(C(=O)[C@@]2(C)NC(=O)c2ccccc2)[C@H](C)[C@@H]2C(=O)N(C)C(=O)[C@@H]2[C@@H]3C1 (some centres not stated) | -9% | 23 | 2 | / | / | /
CC(=O)c1ccc(NC(=O)OCCN2CCN(Cc3ccccc3)CCC2=O)cc1 | 0% | i | 20 | / | / | /
COc1ccc(OCc2cc(C(=O)NC3CCOC(C)(C)C3)no2)c2ccccc12 (configuration not stated) | / | 103* | 96* | / | -12% | /
CC1=C(CC(=O)c2ccc(Cl)cc2)C(=O)c2ccccc2C1=O | -24% | 61* | 27* | -3% | 2% | -21%
O=C(CSc1nc2ncccc2[nH]1)NCc1ccco1 | / | -9 | 1 | 1% | 12% | -14%
Cc1ccc(NC(=O)c2cc(-c3ccc(C)c(C)c3O)n[nH]2)cc1C | 20% | 6 | 0 | -3% | 7% | -8%
COC(=O)c1ccc(NC(=O)c2ccccc2NS(C)(=O)=O)cc1 | -2% | 48* | 24* | 0% | -2% | -18%
CC(C(=O)O)N(c1ccccc1Cl)S(C)(=O)=O (configuration not stated) | / | / | / | 8% | / | 7%
Cc1sc(NC(=O)/C=C/c2ccc(C(C)C)cc2)c(C#N)c1C | 8% | -6 | -1 | 5% | 7% | -5%
CC(=O)N1CCN(C(=O)CCNC(=O)c2ccc(Br)cc2)CC1 | / | / | / | 5% | / | 2%
CN1CCN(C(=S)NC(=O)c2ccc(C(C)(C)C)cc2)CC1 | -19% | -8 | -2 | ? | -7% | 6%
COc1ccc(OCC2CCNCC2)cc1 | -7% | 39* | 33* | -6% | 0% | -3%
COc1ccc(C2N(Cc3ccccc3)CC(=O)N2/N=C(\C)c2ccccc2)cc1 (configuration not stated) | 1% | 71* | 24* | -1% | 2% | -11%
O=C(Nc1ccc2c(c1)CCC2)c1ccccc1 | -7% | 48* | 31* | 0% | ? | -30%
Nc1ccc2oc(-c3ccccn3)nc2c1 | ? | 71* | 34* | -11% | ? | -15%
O=C(O)c1cccc(N/N=C/c2cccc3ccccc23)c1 | 3% | 165* | 74* | -9% | 4% | 2%
O=C(N/N=C/c1ccsc1)c1c[nH]c2ccccc12 | -3% | 67* | 47* | 2% | 2% | -3%
SMILES | Giardia FBPA inh | Shiga toxin inh | Cycloheximide cs | Tb PYK inh | LmPK inh | RE007 growth inh
Cc1ccc(C(C[N+](=O)[O-])c2c(C)[nH]n(-c3ccccc3)c2=O)cc1 (configuration not stated) | ? | -15 | 2 | 5% | 0% | 20µM*
Cc1ccc(-c2noc(COc3ccc(Br)c(C)c3)n2)cc1 | / | / | / | 2% | / | /
O=C1/C(=C/c2cccc(F)c2)Oc2cc(O)ccc21 | 7% | 40* | 22* | -7% | 2% | -25%
Cc1cc(N2CCOCC2)ccc1/C=C1\NC(=O)N(CC(=O)Nc2ccc(F)cc2)C1=O | 1% | 91* | 23* | -2% | 1% | -7%
COc1ccc(-c2noc(COc3ccc4ccccc4c3Br)n2)cc1OC | 0% | 2 | -3 | 3% | 3% | -12%
Cc1ccccc1NC(=O)c1ccccc1O | -2% | 20 | 24* | 2% | -6% | ?
CCc1ccc(-n2nnc(-c3nc(-c4ccc(C)cc4)no3)c2N)cc1 | / | / | / | 0% | / | /
Cc1n[nH]c(=S)n(NC(=O)/C=C/C(=O)Nn2c(=S)[nH]nc(C)c2=O)c1=O | -15% | -7 | -1 | -13% | -1% | -9%
O=C(CCn1cccc1)N1CCc2ccccc21 | -1% | 17 | 53* | 0% | -3% | ?
CC(=O)c1ccc(NC(=O)c2ccccc2-c2ccccc2C(=O)O)cc1 | 5% | 42 | -4 | -5% | 0% | 3%
COc1cccc(C(=O)NCCC2=CCCCC2)c1OC | -2% | 108* | 33* | -4% | -5% | -12%
Cc1ccc(NC(=O)NNC(=O)c2ccccc2)cc1 | 7% | 44* | 22* | -26% | -2% | 8%
CC(C)CCNC(=O)Cn1cc(S(=O)(=O)Cc2ccc(F)cc2)c2ccccc21 | / | / | / | -21%[15.4 µM] | / | /
OC1CCN(Cc2cccc3ccccc23)CC1 | ? | -5 | 0 | 3% | -8% | -11%
Cc1cccc(NC(=O)c2cc(-c3ccc(C)c(C)c3O)n[nH]2)c1 | 7% | 92* | 49* | 4% | 2% | 0%
Cc1ccc(C(=O)NCc2ccc3c(c2)CCO3)cc1C | 4% | 57* | 22* | -6% | -7% | 16%
CCOc1ccccc1C(=O)Nc1nnc(COC)s1 | 32% | 22 | 21* | -3% | -2% | -9%
CCOC(=O)Oc1c(OC)cc(C(=O)O[C@H]2C[C@H]3CN4CCc5c([nH]c6cc(OC)ccc56)[C@@H]4C[C@H]3[C@@H](C(=O)OC)[C@@H]2OC)cc1OC | -19%[21.7 µM] | / | / | 5%[33.2 µM] | / | /
CCc1ccc(-n2nc3cc(C)c(NC(=O)c4cc(Cl)ccc4OC)cc3n2)cc1 | / | / | / | 0% | / | /
CCc1nnc2c(NCCc3ccccc3)nc3ccccc3n12 | 4% | 2 | -3 | 4% | -5% | -8%
CC(=C/c1ccccc1)/C=N/n1c(-c2ccncc2)n[nH]c1=S | 14% | -12 | -2 | ? | 0% | -4%
COc1ccc(CN2CCC(C(N)=O)CC2)cc1OCc1ccccc1 | ? | -4 | -2 | 15% | 1% | -13%
Cc1ccc(O)c(C=Nc2cc(C)ccc2O)c1 | -22% | 67 | 15* | 2% | -2% | -8%
O=C(Nc1cccc(Cl)c1)c1ccc2c(c1)OCCO2 | 0% | 60* | 32* | -9% | -19% | -21%
